Results filed as inconclusive are left out. A call without a number means that no potency is given here. The source made the active and inactive calls. Calls come from the whole dose curve; as a rule, active = well fitted cell-killing curve with a large enough effect; inconclusive = small, poorly fitted or top-dose-only effect, or effect the other way; inactive = flat fitted curve, though single readings scatter. Peptide text beside a SMILES is read from it.
test: S16 Schwann cell viability assay (CellTiter-Glo assay) (AID 624031); settings: S16 rat Schwann cells viability, 24 h; series mostly up to 57.5 µM; note: nearly all actives have a fitted effect of over 70% in size
Description: Charcot-Marie-Tooth-Association [CMTA]
National Center for Advancing Translational Sciences [NCATS]
Charcot-Marie-Tooth (CMT) disease was first characterized by Jean-Martin Charcot and Pierre Marie in France and, independently, by Howard Henry Tooth in England in 1886. CMT is one of the most common inherited neurological diseases, affecting approximately 1 in 2,500 Americans. […] The most prevalent type of CMT is known as CMT1A and caused by a duplication of the PMP22 gene which leads to over-expression of this protein. PMP22 is a glycosylated intrinsic membrane protein accounting for 2-5% of the myelin protein content, and its over-expression results in demyelination and subsequently axonal loss.
A pair of cellular transcription-based assays was developed in the S16 rat Schwann cell lines (Hai, M., et al., 2002) stably transfected with orthogonal reporters - firefly luciferase (Fluc) and beta-lactamase (beta-Lac) - whose expression is driven by an intronic regulatory element of the PMP22 gene (Jones, E.A., et al., 2011) to recapitulate endogenous expression of PMP22. A comprehensive library of approved drugs, the NCGC Pharmaceutical Collection (Huang, R., et al., 2011), was screened in the cross-validating platform of the orthogonal reporter assays to identify drug modulators inhibitory towards PMP22 expression.
A set of counter-screens was devised to address non-specific activity of the library. An ATP-dependent CellTiter-Glo assay (developed by Promega Corp) was utilized to control cell viability. In addition, biochemical Fluc enzyme assay was performed to assess direct inhibition of the Fluc enzymatic activity.
Hai, M., Muja, N., DeVries, G.H., Quarles, R.H. and Patel, P.I. Comparative analysis of Schwann cell lines as model systems for myelin gene transcription studies. J Neurosci Res, 2002. 69(4): pp 497-508
Huang, R., Southall, N., Wang, Y., Yasgar A., Shinn P., Jadhav, A. , Nguyen, D.-T. and Austin, C.P., The NCGC pharmaceutical collection: a comprehensive resource of clinically approved drugs enabling repurposing and chemical genomics. Sci Transl Med, 2011. 3(80): p. 80ps16.
Native S16 cells were seeded in white solid-bottom 1536 well plates at between 500-750 cells/6uL in DMEM medium containing 10% FBS, w/o phenol red. After overnight incubation at 37 degree Celsius/5% C02, 23 nL of compounds or DMSO were delivered to each well using a pin tool, followed by 24h-incubation at 37 degree Celsius/5% C02. Then one volume of CellTiter-Glo assay reagent (Promega) was added to each well for cell viability measured by a ViewLux plate reader (PerkinElmer). The % activity was determined by normalizing to the average readings from wells containing no cells relative to DMSO-treated cells (0% Activity). The concentration-effect curves were then classified based on curve quality (r2), response magnitude and degree of measured activity.
Potency is the fitted concentration of half-maximal effect.

SMILES	Potency
CC1(C)C(C=C(Cl)Cl)C1C(=O)OCc1cccc(Oc2ccccc2)c1 (stereo not given)	inactive
CN1C(=O)CN2CCc3ccccc3C2c2cc(Cl)ccc21 (stereo not given)	inactive
CC1=C(/C=C/C(C)=C/C=C/C(C)=C/CO)C(C)(C)CCC1	inactive
C[C@@H]1CCC2[C@@H](C)[C@@H](O)O[C@@H]3O[C@@]4(C)CC[C@@H]1[C@@]23OO4 (stereo not given in full)	inactive
Clc1cc(Cl)c(OCC#CI)cc1Cl	25.6 µM (active)
O=S(=O)(O)O	inactive
CCCCCCCCCCCCCCCC(=O)OCC(COC(=O)CCCCCCCCCCCCCCC)OC(=O)CCCCCCCCCCCCCCC	inactive
Cc1c(C)c2c(c(C)c1O)CC[C@@](C)(CCC[C@H](C)CCC[C@H](C)CCCC(C)C)O2	inactive
O=C(O)CCC(=O)C(=O)O	inactive
Cc1ccccc1	inactive
Oc1cc(O)c2c(c1)OC(c1ccc(O)c(O)c1)C(O)C2 (stereo not given)	inactive
CCC(=O)NCCC1CCc2ccc3c(c21)CCO3 (stereo not given)	inactive
C[C@H]1C[C@H]2[C@@H]3CCC4=CC(=O)C=C[C@]4(C)[C@@]3(F)[C@@H](O)C[C@]2(C)[C@@]1(O)C(=O)CO	inactive
Nc1c(Br)cc(Br)cc1CNC1CCC(O)CC1 (stereo not given)	inactive
CCOc1ccc2c(c1)C(C)=CC(C)(C)N2	inactive
CCCCCCOc1ccc(C(=N)N(CCCC)CCCC)c2ccccc12	16.1 µM (active)
CCCC(=O)Nc1ncnc2c1ncn2C1OC2COP(=O)(O)OC2C1OC(=O)CCC (stereo not given)	inactive
NC(=O)c1ncn(C2OC(CO)C(O)C2O)n1 (stereo not given)	inactive
O=C1CSC2(CCN(CCCN3c4ccccc4Sc4ccc(Cl)cc43)CC2)N1	32.2 µM (active)
CCCCCCCCCCCC[n+]1ccc2ccccc2c1	16.1 µM (active)

SMILES	Potency
CO[C@H](C(=O)[C@@H](O)[C@@H](C)O)C1Cc2cc3cc(O[C@H]4C[C@@H](O[C@H]5C[C@@H](O)[C@H](O)[C@@H](C)O5)[C@@H](O)[C@@H](C)O4)c(C)c(O)c3c(O)c2C(=O)[C@H]1O[C@H]1C[C@@H](O[C@H]2C[C@@H](O[C@H]3C[C@](C)(O)[C@H](O)[C@@H](C)O3)[C@H](O)[C@@H](C)O2)[C@H](O)[C@@H](C)O1 (stereo not given in full)	inactive
CC(Cc1ccc(O)c(O)c1)C(C)Cc1ccc(O)c(O)c1 (stereo not given)	inactive
O=C(O)c1cc(=O)c2c3nc4ccccc4oc-3cc(=O)c2[nH]1	36.1 µM (active)
CC(C)(C)C(=O)OCOC(=O)[C@@H]1N2C(=O)[C@@H](N=CN3CCCCCC3)[C@H]2SC1(C)C	inactive
CCN(CC)Cc1cc(Nc2ccnc3cc(Cl)ccc23)ccc1O	inactive
CN(C)CCCN1c2ccccc2C(C)(C)c2ccccc21	28.7 µM (active)
CCCCCCCC/C=C\CCCCCCCC(=O)O	inactive
CCNC(=O)[C@@H]1CCCN1C(=O)[C@H](CCCN=C(N)N)NC(=O)[C@H](CC(C)C)NC(=O)[C@@H](Cc1c[nH]c2ccccc12)NC(=O)[C@H](Cc1ccc(O)cc1)NC(=O)[C@H](CO)NC(=O)[C@H](Cc1c[nH]c2ccccc12)NC(=O)[C@H](Cc1cnc[nH]1)NC(=O)[C@@H]1CCC(=O)N1	6.42 µM (active)
O=CCCCC=O	inactive
COc1ccc2c3c1O[C@H]1C[C@@H](O)C=C[C@@]31CCN(C)C2	inactive
COC(=O)[C@H]1[C@H]2C[C@@H]3c4[nH]c5ccccc5c4CCN3C[C@H]2C[C@@H](OC(=O)c2cc(OC)c(OC)c(OC)c2)[C@@H]1OC	5.1 µM (active)
CC(=O)N[C@@H](CC(=O)O)C(=O)N[C@@H](CCC(=O)O)C(=O)O (Ac-Asp-Glu-OH)	inactive
COC(=O)C1=C(C#N)NC(C)=C(C(=O)OC(C)C)C1c1cccc([N+](=O)[O-])c1 (stereo not given)	inactive
COC(F)(F)C(Cl)Cl	inactive
CC(NNC(=O)c1ccccc1)c1ccccc1 (stereo not given)	inactive
CC(C)=O	inactive
Nc1c(N=Nc2ccc(-c3ccc(N=Nc4cc(S(=O)(=O)O)c5ccccc5c4N)cc3)cc2)cc(S(=O)(=O)O)c2ccccc12	inactive
O=C(O)CN(CCN(CC(=O)O)CC(=O)O)CC(=O)O	inactive
CC(=O)Oc1c(C)cc(OCC(O)CNC(C)C)c(C)c1C (stereo not given)	inactive
C#CCOc1ccc2c(C)cc(=O)oc2c1	inactive
